USP17 inh – inhibitors of human USP17 deubiquitinase; actives 6.5% (n = 47,000); AID 1645855; inhibition, % at 50 µM; purified USP17, Ub-rhodamine cleavage fluorescence, 3 h
USP8 inh – blocks human USP8 ubiquitin-rhodamine cleavage; AID 1645853; purified USP8, Ub-rhodamine cleavage fluorescence, 30 min; inhibition, % at 20 µM; actives 4.2% (n = 47,000); P40818
USP28 inh – inhibitors of human USP28 deubiquitinase; purified USP28, Ub-rhodamine cleavage fluorescence, 30 min; inhibition, % at 25 µM; actives 3% (n = 47,000); AID 1645857
USP30 inh – blocks human USP30 ubiquitin-rhodamine cleavage | purified USP30, Ub-rhodamine cleavage fluorescence | inhibition, % at 25 µM | Q70CQ3 | actives 5.3% (n = 47,000) | AID 1645860
USP10 inh – blocks human USP10 ubiquitin-rhodamine cleavage; Q14694; purified USP10, Ub-rhodamine fluorescence, 60 min; inhibition, % at 20 µM; actives 1.1% (n = 47,000)
Target sequence (Q14694 whole entry, looked up): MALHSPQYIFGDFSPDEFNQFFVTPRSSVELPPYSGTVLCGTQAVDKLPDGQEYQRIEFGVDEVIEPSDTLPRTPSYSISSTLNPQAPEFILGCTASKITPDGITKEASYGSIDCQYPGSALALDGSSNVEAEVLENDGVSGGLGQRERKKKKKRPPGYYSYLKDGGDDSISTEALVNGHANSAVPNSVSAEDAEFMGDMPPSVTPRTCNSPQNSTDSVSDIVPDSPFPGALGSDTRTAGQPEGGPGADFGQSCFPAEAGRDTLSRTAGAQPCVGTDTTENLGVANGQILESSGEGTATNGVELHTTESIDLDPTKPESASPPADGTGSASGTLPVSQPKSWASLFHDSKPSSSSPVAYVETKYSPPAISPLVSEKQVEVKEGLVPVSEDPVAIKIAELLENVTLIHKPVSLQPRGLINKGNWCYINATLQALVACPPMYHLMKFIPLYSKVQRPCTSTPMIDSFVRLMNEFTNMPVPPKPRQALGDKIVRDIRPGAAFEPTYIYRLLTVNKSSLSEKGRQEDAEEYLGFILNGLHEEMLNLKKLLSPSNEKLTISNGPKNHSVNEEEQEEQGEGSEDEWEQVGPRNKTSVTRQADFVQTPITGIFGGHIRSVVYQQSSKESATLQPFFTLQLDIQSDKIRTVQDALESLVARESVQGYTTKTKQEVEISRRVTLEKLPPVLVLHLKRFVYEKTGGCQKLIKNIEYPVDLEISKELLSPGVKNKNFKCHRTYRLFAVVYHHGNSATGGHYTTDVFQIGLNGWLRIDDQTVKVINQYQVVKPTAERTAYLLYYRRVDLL
An asterisk follows results filed as active; · = not tested or not shown. Compounds with a hit are over-represented: about 14% of the library has one in this group of screens. Rule as the data show it: active = inhibition above about 30%; inactive = the rest.

SMILES	USP17 inh	USP8 inh	USP28 inh	USP30 inh	USP10 inh
COc1nccnc1N1CCC(NC(=O)NCc2cccc(F)c2)C1 (configuration not stated)	-8	-4	-2	-16	-3
O=C(NCc1ccc2c(c1)OCO2)c1ccc(-c2ccc(N3CCCC3)nn2)cc1	3	16	15	0	22
CCN(CC)c1ncc2c(n1)CCC(C(=O)N1CCCC1)C2 (configuration not stated)	0	1	45*	12	-1
c1ccc(-c2noc(NC3CCCC3)n2)cc1	-5	-2	4	-4	8
Cc1ccc(-n2cc(C(=O)NCc3cccnc3)nn2)cc1C	·	-3	19	66*	8
CCOC(=O)c1csc(NC(=O)c2ccccc2Br)n1	0	-4	41*	5	3
COc1ccc(C(=O)NCCc2nnc3ccc(SCC(=O)NCc4ccc(F)cc4)nn23)cc1	46*	-10	2	52*	-2
COc1ccc(-c2ocnc2C(=O)NCc2ccc(F)cc2)cc1	12	14	55*	-4	0
O=C(Cn1cnc(-c2noc(-c3ccncc3)n2)c1)N1CCN(c2ccccc2F)CC1	11	11	5	52*	-1
CC(=O)N1Cc2cccc3cccc(c23)C1	-51	-61	-95	-338	-2
COc1cc(NC(=O)c2cc(-c3ccncc3)n(-c3ccc(F)cc3)n2)cc(OC)c1	10	5	71*	14	4
CS(=O)(=O)N1CCN(c2ccc(NC(=O)COc3ccccc3)cc2)CC1	-8	-14	-9	0	6
COc1ccccc1CNC(=O)c1cc(-c2ccccn2)n[nH]1	·	-81	3	11	4
CSc1nnc(-c2csc(-c3cccc(C(F)(F)F)c3)n2)n1C	68*	13	78*	94*	-4
Cc1cccc(CNC(=O)Cn2cc(-c3nnco3)c3ccccc32)c1	46*	-1	12	11	5
O=C(COc1ccccc1)Nc1cnc(-c2ccc(Cl)cc2)nc1	31*	78*	-3	12	3
Cc1cc(=O)n(CC(=O)Nc2ccc(F)cc2)c(Nc2ccc(F)cc2)n1	-4	1	2	1	0
CN(C(=O)C1(c2ccc(Cl)cc2)CC1)c1nc2c(s1)CCc1occc1-2	-4	-109	-6	-16	2
CC(=O)N1CCOc2cc(S(=O)(=O)N3CCCC3c3cc(C(C)C)on3)ccc21 (configuration not stated)	0	5	40*	14	0
Cc1nn(CC(=O)c2ccc3c(c2)NC(=O)CO3)c(C)c1[N+](=O)[O-]	15	-45	32*	-7	1
Cc1cccc(NC(=O)c2cc3cccnc3n(C)c2=O)c1	-1	-8	31*	-36	-2
O=S(=O)(Nc1ccc2[nH]ncc2c1)c1ccc2c(c1)CCC2	7	11	1	-6	2
CCC(C)NC(=O)c1nnn(-c2cccc3c2CCN(C2CCOCC2)C3)c1C (configuration not stated)	-30	4	-27	-86	-7
Cc1ccc(-c2nc(NC(=O)COc3cc(C)cc(C)c3)no2)cc1	1	3	-9	0	11
CC1CCC2C(C)(C)C(O)CCC2(C)C12Cc1c(cc3c(c1O)CN(CCCCC(=O)O)C3=O)O2 (configuration not stated)	49*	-63	12	-38	-16
SMILES	USP17 inh	USP8 inh	USP28 inh	USP30 inh	USP10 inh
O=C(Nc1ccccc1)c1ccc(N2CCCC2)c([N+](=O)[O-])c1	-22	-58	15	-7	6
CCCSc1ncnc2c1sc1nc(C(C)C)c3c(c12)CC(C)(C)OC3	-14	-2	-12	-4	-1
CC1=C(c2ccc(F)cc2)S(=O)(=O)N=C1Nc1ccc(Cl)cc1	56*	0	5	0	4
COc1ccccc1NC(=O)CSc1nnc(-c2ccccn2)n1-c1cc(C)cc(C)c1	34*	-10	-3	-17	7
COc1ccc2nc(SCC(=O)Nc3ccc(NC(C)=O)cc3)c(C)cc2c1	59*	69*	8	30	24
COc1cc2c(c(OC)c1OC)-c1ccc(N3CCN(C)CC3)c(=O)cc1[C@@H](NC(C)=O)CC2	-11	-36	-8	-13	-7
COc1cccc(CCN2C[C@@]34CN(C(=O)c5cccnc5)C[C@@H](C[C@@H]3S2(=O)=O)O4)c1	-6	6	0	9	0
COc1cccc(N2C(=O)N(CC(=O)NCc3ccc(Cl)cc3)c3ccccc3S2(=O)=O)c1	79*	11	5	43*	19
CN(c1ccccc1)C1COC2(CCN(C(=O)CN3CCCCC3)CC2)C1 (configuration not stated)	13	17	9	15	0
Cc1cc(NC2CC3(CCN(C(=O)Cc4c(C)noc4C)C3)C2)ncn1 (configuration not stated)	2	7	11	-11	-4
O=C(CCCC(=O)N(c1ccc2c(c1)OCCO2)C(C(=O)NC1CCCCC1)c1ccc(F)cc1)Nc1ccccn1 (configuration not stated)	34*	58*	21	45*	40*
COc1ccc(-c2cc(N3CCN(C(=O)c4ccccn4)CC3)n[nH]2)cc1	-10	-7	-17	-23	0
O=C(CC1C(=O)Nc2nc(-c3ccccc3)nn21)Nc1cccc2ccccc12 (configuration not stated)	84*	41*	0	-4	29
CCc1oc2cc(O)ccc2c(=O)c1-c1ccc2c(c1)OCCO2	-12	6	36*	5	3
COc1ccc(C)cc1NC(=O)COc1ccc2c(c1)OCO2	52*	37*	-5	-1	4
COc1cccc(OC)c1C(=O)OCC(=O)Nc1ccc(Oc2ccccc2)cc1	14	11	34*	23	8
CNc1nc2c(c(=O)n1-c1ccccc1)CN(C(=O)c1ccncc1)CC2	15	15	6	19	0
Fc1ccc(N/C=C/c2ncc(C(F)(F)F)cc2Cl)cc1	20	72*	-10	-79	-11
COc1ccc(C)cc1NC(=O)/C=C/c1ccc(F)cc1	0	3	-10	-2	3
FCCCOc1ccc(-c2ccnc3cc(-c4sccc4-n4cccc4)nn23)cc1	·	-20	-15	-148	-8
COc1ccc(S(=O)(=O)N2CCc3ccccc32)cc1C(=O)Nc1ccc2[nH]c(=O)[nH]c2c1	27	73*	37*	87*	31*
O=c1c2cnc(N3CCCCC3)nc2ccn1CCc1ccccc1	85*	17	18	28	7
COc1cc2c(c(OC)c1OC)-c1ccc(N3CCN(Cc4ccc5c(c4)OCO5)CC3)c(=O)cc1[C@@H](NC(C)=O)CC2	0	45*	0	-19	-9
O=C(CSc1cn(CC(=O)N2CCOCC2)c2ccccc12)Nc1ccc(F)cc1F	14	12	12	12	-2

Assay outcomes as filed in PubChem BioAssay.
